Results as given in PubChem BioAssay (NCI).
The panel holds about 83,000 compounds, 20% with a hit somewhere; the sample as a whole holds those more often.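 48-hour exposure, single concentration, 96-well plates; percent growth endpoint where 0 means no net growth. Active: below 10.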 A number with no mark means an inactive call.

These compounds were tested on KM12 colon (assay: NCI-60 one-dose screen, 48 h (100 = growth as untreated, 0 = no growth, -100 = all killed)). Conditions: 10 µM unless noted.

SMILES	growth [%]
NC(=O)NCCO	101
Ic1cccs1	103
O=S1(=O)c2ccccc2Oc2ccccc21	109
CSc1nc2[nH]ncc2c(=O)[nH]1	99.9
CC(=O)NC(O)C(Cl)Cl (stereo not drawn)	103
COC(=O)c1cccc([N+](=O)[O-])c1	103
CC(CCC#N)(CCC#N)C(=O)c1ccccc1	108
O=C(NCc1ccccc1)c1cccc([N+](=O)[O-])c1	85
CC(CC(CCC(=O)O)(c1ccccc1)c1ccccc1)N(C)C (stereo not drawn)	109
Cc1ccc(C2CCCCC2)cc1Br	94.3
COC1OC(C(O)C(O)CO)C(O)C(O)C1O (stereo not drawn)	106
C=CCS(C)(=O)=O	88.3
C/C(=N\Nc1ccc([N+](=O)[O-])cc1[N+](=O)[O-])c1ccc(Br)cc1	93.3
Nc1ncnc(Nc2ccccc2)n1	120
CCOC(C=O)OCC	104
C/C(=N\O)c1ccccn1	93.8
CC(C)C(C)(C)C(=O)C(C)(C)C(C)(C)C	107
C=C(C)COc1ccc(C(C)(C)C)cc1	103
CCC(C)c1c(N)n(S(=O)(=O)c2ccc(C)cc2)oc1=O (stereo not drawn)	104

SMILES	growth [%]
CCN(C(=O)Nc1ccccc1Cl)c1ccccc1	105
CCN(C(C)=O)c1ccc([N+](=O)[O-])cc1	103
NNc1ncccn1	101
O=C(O)c1ccc([N+](=O)[O-])cc1S(=O)(=O)O	104
CC(C)C1CCC(C)C(O)C1 (stereo not drawn)	97.3
CC(=O)Oc1c(Cl)cccc1-c1ccccc1	104
O=Cc1c(O)c2ccccc2[nH]c1=O	139
C/C(=N\N=C(/C)c1cccc([N+](=O)[O-])c1)c1cccc([N+](=O)[O-])c1	97.9
CCCNS(=O)(=O)c1ccc(Cl)cc1	99.6
CC(C)C(=O)OCCOc1ccc(C(C)(C)C)cc1	93.3
COc1cccc(C(=O)O)c1OC	101
CC(C)(N)CO[C@H]1C[C@H]2CC[C@@]1(C)C2(C)C	94.1
OCCc1ccc(Cl)cc1	88.9
O=C(Nc1cccc(Cl)c1)c1ccc(Cl)cc1Cl	85.1
C1C[S+]2CC[S+]1CC2	106
O=C(Oc1ccccc1Cl)c1ccc(Cl)cc1Cl	87.4
NNc1ncnc2c1ncn2C1OC(CO)C(O)C1O (stereo not drawn)	28.5
Cc1[nH]nc(C(N)=O)c1[N+](=O)[O-]	103
CCCCCC(=O)OCCC1CCCCC1	101
